The supplement of paper PMC6897291

What was measured:
[1] = test system: U-2932; experiment: growth inhibition by drug alone (1 - RLU/untreated control) (fraction); higher = stronger inhibition; conditions: 177Lu-lilotomab satetraxetan 0 ug/ml
How it was run: (§1)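 Plates pre-printed with the Selleck Cambridge Cancer Compound library at 10/100 nM (RIVA) or 10/1,000 nM (U-2932) received 3,000 cells/well. These cells had been washed after 18 h untreated or with a radiolabelled anti-CD37 antibody conjugate (~600 MBq/mg; 0.5 µg/ml RIVA, 1 µg/ml U-2932). Growth inhibition was obtained from RealTime-Glo luminescence in relation to untreated no-drug wells. Each daily read from day 3, taken after 1 h at 37°C, was converted as 1 − RLU/mean of 48 such wells per plate.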

[2] = test system: RIVA; experiment: as above; conditions: 177Lu-lilotomab satetraxetan 0 ug/ml
How it was run: as §1

[3] = test system: U-2932; experiment: growth inhibition by drug plus 177Lu-lilotomab satetraxetan (1 - RLU/untreated control) (fraction); higher = stronger inhibition; conditions: 177Lu-lilotomab satetraxetan 1 ug/ml
How it was run: as §1

[4] = test system: RIVA; experiment: as above; conditions: 177Lu-lilotomab satetraxetan 0.5 ug/ml
How it was run: as §1

Compound | growth inhibition by drug alone ([1]; 10 nM, time (day): 3) | growth inhibition by drug alone ([1]; 10 nM, time (day): 4) | growth inhibition by drug alone ([1]; 10 nM, time (day): 5) | growth inhibition by drug alone ([1]; 10 nM, time (day): 6) | growth inhibition by drug alone ([1]; 1000 nM, time (day): 3) | growth inhibition by drug alone ([1]; 1000 nM, time (day): 4) | growth inhibition by drug alone ([1]; 1000 nM, time (day): 5) | growth inhibition by drug alone ([1]; 1000 nM, time (day): 6) | growth inhibition by drug alone ([2]; 10 nM, time (day): 3) | growth inhibition by drug alone ([2]; 10 nM, time (day): 4) | growth inhibition by drug alone ([2]; 10 nM, time (day): 5) | growth inhibition by drug alone ([2]; 10 nM, time (day): 6) | growth inhibition by drug alone ([2]; 100 nM, time (day): 3) | growth inhibition by drug alone ([2]; 100 nM, time (day): 4) | growth inhibition by drug alone ([2]; 100 nM, time (day): 5) | growth inhibition by drug alone ([2]; 100 nM, time (day): 6) | growth inhibition by drug plus 177Lu-lilotomab satetraxetan ([3]; 10 nM, time (day): 3) | growth inhibition by drug plus 177Lu-lilotomab satetraxetan ([3]; 10 nM, time (day): 4) | growth inhibition by drug plus 177Lu-lilotomab satetraxetan ([3]; 10 nM, time (day): 5) | growth inhibition by drug plus 177Lu-lilotomab satetraxetan ([3]; 10 nM, time (day): 6) | growth inhibition by drug plus 177Lu-lilotomab satetraxetan ([3]; 1000 nM, time (day): 3) | growth inhibition by drug plus 177Lu-lilotomab satetraxetan ([3]; 1000 nM, time (day): 4) | growth inhibition by drug plus 177Lu-lilotomab satetraxetan ([3]; 1000 nM, time (day): 5) | growth inhibition by drug plus 177Lu-lilotomab satetraxetan ([3]; 1000 nM, time (day): 6) | growth inhibition by drug plus 177Lu-lilotomab satetraxetan ([4]; 10 nM, time (day): 3) | growth inhibition by drug plus 177Lu-lilotomab satetraxetan ([4]; 10 nM, time (day): 4) | growth inhibition by drug plus 177Lu-lilotomab satetraxetan ([4]; 10 nM, time (day): 5) | growth inhibition by drug plus 177Lu-lilotomab satetraxetan ([4]; 10 nM, time (day): 6) | growth inhibition by drug plus 177Lu-lilotomab satetraxetan ([4]; 100 nM, time (day): 3) | growth inhibition by drug plus 177Lu-lilotomab satetraxetan ([4]; 100 nM, time (day): 4) | growth inhibition by drug plus 177Lu-lilotomab satetraxetan ([4]; 100 nM, time (day): 5) | growth inhibition by drug plus 177Lu-lilotomab satetraxetan ([4]; 100 nM, time (day): 6)
Nc1ccn([C@@H]2O[C@H](CO)[C@@H](O)[C@@H]2O)c(=O)n1 [Cytarabine] | -0.00637 | 0.0194 | -0.0299 | -0.0808 | 0.484 | 0.568 | 0.585 | 0.6 | -0.0997 | -0.0678 | -0.108 | -0.326 | -0.231 | 0.0413 | 0.0792 | 0.023 | -0.0521 | 0.00463 | -0.0153 | -0.0601 | 0.688 | 0.801 | 0.859 | 0.89 | 0.51 | 0.601 | 0.632 | 0.644 | 0.655 | 0.771 | 0.793 | 0.81
Fc1cc(-c2cccc3ncc(-c4cnn(C5CCNCC5)c4)nc23)cc(F)c1CN1CCOCC1 | 0.107 | 0.069 | -0.083 | -0.0936 | 0.0551 | 0.07 | 0.0444 | -0.14 | 0.0385 | 0.00291 | -0.0745 | -0.286 | -0.358 | -0.305 | -0.287 | -0.341 | 0.0469 | 0.0958 | 0.15 | 0.179 | 0.041 | 0.106 | 0.135 | 0.237 | 0.548 | 0.579 | 0.59 | 0.593 | 0.571 | 0.589 | 0.6 | 0.592
C[S+]([O-])c1ccc(-c2nc(-c3ccc(F)cc3)c(-c3ccncc3)[nH]2)cc1 (centres undefined) | 0.109 | 0.0691 | 0.0651 | 0.00981 | 0.494 | 0.396 | 0.258 | 0.202 | -0.0319 | 0.0179 | -0.0545 | -0.284 | -0.128 | -0.0437 | -0.0833 | -0.227 | 0.103 | 0.123 | 0.206 | 0.225 | 0.441 | 0.358 | 0.325 | 0.374 | 0.668 | 0.678 | 0.684 | 0.677 | 0.322 | 0.441 | 0.432 | 0.451
S=C(NCc1ccc2c(c1)OCO2)N1CCN(c2ncnc3c2oc2ccccc23)CC1 [Amuvatinib (MP-470)] | 0.138 | 0.0926 | -0.0674 | -0.0914 | 0.459 | 0.471 | 0.474 | 0.434 | 0.0683 | 0.0587 | 0.0228 | -0.162 | 0.05 | 0.0617 | 0.0713 | 0.0541 | 0.0425 | 0.101 | 0.162 | 0.177 | 0.465 | 0.477 | 0.498 | 0.561 | 0.627 | 0.668 | 0.684 | 0.68 | 0.641 | 0.642 | 0.661 | 0.677
COc1c(C)c2c(c(O)c1C/C=C(\C)CCC(=O)O)C(=O)OC2 [Mycophenolic (Mycophenolate)] | 0.183 | 0.162 | 0.104 | 0.147 | 0.779 | 0.83 | 0.78 | 0.716 | 0.102 | 0.108 | 0.06 | -0.0787 | 0.409 | 0.362 | 0.284 | 0.202 | 0.128 | 0.131 | 0.191 | 0.311 | 0.759 | 0.81 | 0.733 | 0.662 | 0.534 | 0.601 | 0.625 | 0.635 | 0.712 | 0.719 | 0.736 | 0.739
CC1=C(/C=C/C(C)=C/C=C/C(C)=C/C(=O)Nc2ccc(O)cc2)C(C)(C)CCC1 [Fenretinide] | 0.0635 | 0.0202 | -0.0163 | -0.136 | 0.757 | 0.403 | 0.216 | 0.00716 | -0.0432 | -0.0451 | -0.13 | -0.456 | -0.388 | -0.302 | -0.337 | -0.461 | 0.0221 | 0.0894 | 0.138 | 0.148 | 0.704 | 0.374 | 0.313 | 0.295 | 0.515 | 0.573 | 0.583 | 0.583 | 0.435 | 0.504 | 0.521 | 0.541
CC[C@@H]1/C=C(\C)C[C@H](C)C[C@H](OC)[C@H]2O[C@@](O)(C(=O)C(=O)N3CCCC[C@H]3C(=O)O[C@H](/C(C)=C/[C@@H]3CC[C@H](Cl)[C@H](OC)C3)[C@H](C)[C@@H](O)CC1=O)[C@H](C)C[C@@H]2OC [Pimecrolimus] | 0.214 | 0.249 | 0.272 | 0.287 | 0.139 | 0.29 | 0.361 | 0.431 | 0.339 | 0.267 | 0.276 | 0.279 | 0.691 | 0.549 | 0.534 | 0.477 | 0.198 | 0.242 | 0.304 | 0.352 | 0.12 | 0.321 | 0.373 | 0.447 | 0.545 | 0.621 | 0.662 | 0.701 | 0.634 | 0.675 | 0.716 | 0.743
